Results as given in PubChem BioAssay (NCATS).
Results filed as inconclusive are left out. Calls of active or inactive are those of the source. The call rests on the fitted dose curve; in most records, active means well fitted cell-killing curve with a large enough effect; inconclusive means small, poorly fitted or top-dose-only effect; inactive means no such curve, though single readings can be large or run the other way. Bridge positions count the residues as written; N and C are the ends. Square brackets hold non-standard residues; d marks the D form. Side chains are listed from the residue outwards. Peptide text beside a SMILES is read from it. * marks the point of attachment. Phg(4-OMe) = COc1ccc([C@H](N)C(=O)O)cc1; d(aIle) = CC[C@H](C)[C@@H](N)C(=O)O; d(aThr) = C[C@@H](O)[C@@H](N)C(=O)O; NMeF = CN[C@@H](Cc1ccccc1)C(=O)O; Isobutyryl = CC(C)C(=O)*

Assay: MCF7 Cancer Cell Toxicity qHTS against the NCATS CANVASS Library (AID 1347369)
Details: MCF7 viability, ATP luminescence (CellTiter-Glo), 72 h; series mostly up to 46 µM; activity change, negative = cytotoxicity: at the top concentration
From the text: Natural products and their derivatives continue to be wellsprings of nascent therapeutic potential. However, many laboratories have limited resources for biological evaluation, leaving their previously isolated or synthesized compounds largely or completely untested. To address this issue, the Canvass library of natural products was assembled (https://tripod.nih.gov/canvass), in collaboration with academic and industry researchers, for quantitative high-throughput screening (qHTS) across a diverse set of cell-based and biochemical assays. The pure (>85% purity by liquid chromatography/mass spectrometry [LC/MS]) Canvass library of 346 natural products were submitted by 45 academic laboratories and companies around the world. We collected pure natural products to circumvent deconvolution and structure elucidation due to time and resource limitations. The library was formatted into 1536-well plates and evaluated in 50 qHTS (in an 11-pnt concentration series) bioassays with broad scope of disease-relevant mechanisms. The resulting data set from 50 different assays was then systematically analyzed to identify overall trends and specific natural products with interesting biological activities. Reported herein are the results of each individual qHTS and their corresponding assay protocol. This assay uses ATP (luminescence) content to measure the cytotoxiciy of compounds on MCF7 human breast cancer cell line. National Center for Advancing Translational Sciences (NCATS), Rockville, MD National Institute of Health (NIH), Bethesda, Maryland
Cancer Cell Toxicity qHTS protocol: MCF7 cell line 1. In a 1536 well, tissue culture treated white solid bottom plates (Corning 7494), 5 uL of MCF7 cell solution (final concentration of 500 cells / well) was dispensed using the Multidrop Combi dispenser (Thermo Fisher Scientific) into columns 2-48, rows 1-32. DMEM + 10% FBS + 1% Pen/Strep solution was dispensed into column 1, row 1-32 also using the Multidrop Combi dispenser. 2. Control and Compounds were pin transferred (~23nL volume) to the assay plates via Wako Pin-tool (Wako Automation, Richmond VA) equipped with a 1536 pin head. The compounds were transferred to columns 5-48 resulting in a final concentration ranging from 0.17 nM to 103 uM. Dose response titration of Bortezomib was pin transferred into column 2, rows 1-32 (2mM; 1:2 dilution; 16 points) resulting to a final concentration range of 0.3nM - 9.2uM. 3. The assay plates were further incubated in the at 37C, 5% CO2, 95% Rh for 72 hr. 4. After incubation, 3 uL of CellTiterGlo reagent (Promega) was added to the assay plates (column 1-48, rows 1-32) using the Multidrop Combi dispenser. The assay plates were centrifuged for 15 sec at 1000 rpm to remove bubbles. 5. Luminescence signal was acquired via the ViewLux plate reader (PerkinElmer) using a clear emission filter, 2 sec exposure, and 1x binning settings.
On the % scale 0 is the no-effect control and ±100 the full control effect; potency means the concentration at half of the fitted maximal effect.

**Q.** Which “outcome” value does the source give for C[C@@]12CCC[C@@](C)(C(=O)O)[C@H]1C[C@@H](O)[C@@]13C[C@@H](CC[C@@H]21)[C@](C)(O)C3 here?
**A.** The value was “inactive”.

**Q.** Which “outcome” value does the source give for CC[C@H](C)[C@H]1NC(=O)[C@@H](NC(=O)C(C)C)[C@@H](C)OC(=O)[C@H](COC(=O)CNC(C)=O)NC(=O)[C@@H]([C@@H](C)O)NC(=O)[C@H](Cc2ccccc2)N(C)C(=O)[C@H](c2ccc(OC)cc2)NC1=O (Isobutyryl-T[d(aIle)][Phg(4-OMe)][NMeF][d(aThr)]S([Gly-Ac]); ester 1-C) here?
**A.** The value was “inactive”.

**Q.** Which “activity change, negative = cytotoxicity” value does the source give for CC[C@@H]1[C@H](C)[C@H](c2cc(OC)c(OC)cc2OC)[C@@H](C)[C@H](c2cc(OC)c(OC)cc2OC)[C@]12C=C(OC)C(=O)C=C2OC here?
**A.** Its value is -17.7% (inactive).

**Q.** For COc1cc(C2OCC3C(c4ccc(O)c(OC)c4)OCC23)ccc1O (stereo not given), which activity change, negative = cytotoxicity is on record?
**A.** Its activity change, negative = cytotoxicity is -7.78% [at 9.17 µM] (inactive).

**Q.** With O[C@H]1c2ccccc2-c2c3c(cc4c2[C@@H]1NCC4)OCO3 as the compound, how does the Potency read?
**A.** Its Potency is 29.4 µM (active).

**Q.** For C=C(C)C(=O)O[C@H]1C[C@@]2(C)OC(=CC2=O)/C(C)=C\[C@H]2OC(=O)C(=C)[C@H]12, which Potency is on record?
**A.** The Potency was 4.16 µM (active).

**Q.** With CC(=O)O[C@H]1c2ccccc2-c2c3c(cc4c2[C@@H]1N(C(C)=O)CC4)OCO3 as the compound, how does the “activity change, negative = cytotoxicity” value read?
**A.** The value was -21.8% (inactive).

**Q.** For COC(=O)c1cccc2oc(-c3cccc4oc(-c5c(C)cccc5O)nc34)nc12, which “activity change, negative = cytotoxicity” value is on record?
**A.** Its value is -28.8% (inactive).

**Q.** Which “activity change, negative = cytotoxicity” value does the source give for C=C[C@]1(C)CC[C@@H]([C@H](C)C(=O)CC=C(C)C)O1 here?
**A.** Its value is -16.1% (inactive).

**Q.** With CC1(C)CC[C@]2(CO)CC[C@]3(C)C(=CCC4[C@@]5(C)CC[C@H](O)C(C)(C)C5CC[C@]43C)C2C1 (stereo not given in full) as the compound, how does the “outcome” value read?
**A.** The value was “inactive”.

**Q.** For C[C@H]1C=C[C@H]2CCCC[C@@H]2[C@H]1C(=O)[C@H]1CC2=C(C(=O)O)CCN2C1=O, which “activity change, negative = cytotoxicity” value is on record?
**A.** The value was -25% (inactive).

**Q.** Which “outcome” value does the source give for C[C@@]1(CCC(=O)Nc2c(O)ccc(C(=O)O)c2O)C(=O)C=C[C@]23C[C@H]4C[C@H](O[C@@]4(C)C2)C31 (stereo not given in full) here?
**A.** Its value is “inactive”.

**Q.** For O=Cc1ccc2n1C[C@]1(OC2)O[C@H](CO)[C@@H](O)[C@@H]1O, which “outcome” value is on record?
**A.** Its value is “inactive”.

**Q.** With COc1cc2ccc(=O)oc2c(O)c1O[C@@H]1O[C@H](CO)[C@@H](O)[C@H](O)[C@H]1O as the compound, how does the “outcome” value read?
**A.** The value was “inactive [at 27.5 µM]”.

**Q.** For CC1=C[C@H]2[C@H]3C(=O)C(c4ccc(O)cc4)=C[C@@]3(c3ccc(O)cc3)[C@@H]1C(=O)[C@]2(C)O, which “activity change, negative = cytotoxicity” value is on record?
**A.** The value was -19.4% (inactive).

**Q.** With O=C1CC(c2ccc(O)cc2)Oc2ccccc21 (stereo not given) as the compound, how does the “activity change, negative = cytotoxicity” value read?
**A.** The value was 2.9% (inactive).

**Q.** Which “activity change, negative = cytotoxicity” value does the source give for CN1CC[C@]23c4ccccc4N[C@H]1[C@]21CCN(C)[C@H]3Nc2ccccc21 here?
**A.** The value was -21.5% (inactive).

**Q.** For COc1ccc([C@@H]2c3cc4c(cc3C(=O)C(C)C2C)OCO4)cc1OC (stereo not given in full), which “activity change, negative = cytotoxicity” value is on record?
**A.** Its value is -4.07% (inactive).

**Q.** For C/C1=C/[C@@H](C)[C@H](O)[C@@H](O)/C=C/CC/C=C/C(=O)O[C@@H]1[C@H](C)C(=O)CCCC1CC(=O)NC(=O)C1, which “activity change, negative = cytotoxicity” value is on record?
**A.** The value was -25% (inactive).

**Q.** Which “outcome” value does the source give for COc1ccc([C@@H]2c3cc4c(cc3C[C@H](C)C2C)OCO4)cc1OC (stereo not given in full) here?
**A.** Its value is “inactive”.

**Q.** Which “activity change, negative = cytotoxicity” value does the source give for CN1CC[C@@]23c4ccccc4N[C@@H]1[C@@]21CCN(C)[C@@H]3Nc2ccccc21 here?
**A.** The value was -21.3% (inactive).

**Q.** For C=C1C[C@]23C=CC(=O)[C@@](C)(CCCC(C)C(=O)N[C@@H](CO)C(=O)O)[C@@H]2C[C@@H]1CC3 (stereo not given in full), which “activity change, negative = cytotoxicity” value is on record?
**A.** Its value is -0.337% (inactive).

**Q.** Which “activity change, negative = cytotoxicity” value does the source give for CC[C@H](O)CCCCC[C@@H]1NC(=O)[C@H]2CCCCN2C(=O)[C@H]([C@H](C)CC)NC(=O)[C@H](Cc2cn(OC)c3ccccc23)NC1=O here?
**A.** Its value is -24.5% (inactive).

**Q.** For C[n+]1cc2cc(C(N)=O)[nH]c3c(=N)c(Cl)c(N)c1c23, which “activity change, negative = cytotoxicity” value is on record?
**A.** Its value is -15.6% (inactive).

**Q.** For COC(=O)[C@@]12Oc3cccc(O)c3C(O)=C1C(=O)C[C@H](C)[C@H]2O, which “outcome” value is on record?
**A.** The value was “inactive [at 91.3 µM]”.

**Q.** For C/C=C(/CO)C(=O)O[C@@H]1[C@H](O)[C@@H](C(=O)OC)O[C@@H]2C[C@H]3OC(n4cnc5c(N)ncnc54)[C@H](OC)[C@H]3O[C@@]12O (stereo not given in full), which “activity change, negative = cytotoxicity” value is on record?
**A.** The value was -23.3% (inactive).

**Q.** With C[C@H](CCC(O)C(C)(O)CO)[C@@]1(O)CC[C@@]2(C)C3=C(CC[C@@]21C)[C@@]1(C)CCC(OC(=O)CCC(=O)O)C(C)(C)[C@@H]1CC3 (stereo not given in full) as the compound, how does the “activity change, negative = cytotoxicity” value read?
**A.** The value was -7.87% (inactive).

**Q.** For COC1C(C)OC(OCC23C[C@@H]4[C@H](C)CC[C@H]4C4(C=O)CC2C=C(C(C)C)C34C(=O)O)[C@@H](O)[C@H]1O (stereo not given in full), which “outcome” value is on record?
**A.** Its value is “inactive”.

**Q.** With C=C[C@@](C)(O)CC[C@@H]1[C@@]2(C)CCCC(C)(C)[C@@H]2CC[C@@]1(C)O as the compound, how does the “outcome” value read?
**A.** Its value is “inactive”.

**Q.** With C/C=C(/C)c1cc(O)c(C)c2c1Oc1cc(O)cc(C)c1C(=O)O2 as the compound, how does the “activity change, negative = cytotoxicity” value read?
**A.** Its value is -22.6% (inactive).

**Q.** For Cc1cc(O)cc2c1C(=O)c1c(O)cc(O)cc1C2=O, which “outcome” value is on record?
**A.** The value was “inactive”.

**Q.** Which “activity change, negative = cytotoxicity” value does the source give for C[C@H]1CCC2(OC1)O[C@H]1C[C@H]3[C@@H]4CC(=O)[C@]5(O)C[C@H](O)CC[C@@]5(C)[C@H]4CC[C@@]3(C)[C@H]1[C@H]2C (stereo not given in full) here?
**A.** Its value is -12% (inactive).

**Q.** With CO[C@@H](C[C@@H](C)[C@@H](O)/C=C/C=C/CNC(=O)C(C)(C)[C@H](O)\C(C)=C/C=C\C=C\Cc1cnco1)[C@]1(O)[C@@H](C)C(=O)N(C)[C@@]12COC2=O as the compound, how does the “outcome” value read?
**A.** Its value is “inactive”.

**Q.** Which “activity change, negative = cytotoxicity” value does the source give for O=c1cc(-c2ccc(O)c(O)c2)oc2cc(O[C@@H]3O[C@H](CO)[C@@H](O)[C@H](O)[C@H]3O)cc(O)c12 here?
**A.** Its value is -1.91% (inactive).

**Q.** Which “activity change, negative = cytotoxicity” value does the source give for C/C(=C\CC[C@@H](C)[C@H]1CC[C@]2(C)C3=CCC4C(C)(C)[C@@H](O)C[C@@H](O)[C@]4(C)C3[C@H](O)C[C@@]12C)CO (stereo not given in full) here?
**A.** Its value is -12.2% (inactive).

**Q.** With COc1ccc([C@@H]2c3cc4c(cc3C(=O)[C@H](C)C2C)OCO4)cc1OC (stereo not given in full) as the compound, how does the “activity change, negative = cytotoxicity” value read?
**A.** Its value is -8.73% (inactive).

**Q.** For CN1CC[C@]2(c3cccc4c3N[C@H]3N(C)CC[C@@]43[C@]34CCN(C)[C@H]3Nc3ccccc34)c3ccccc3N[C@H]12, which Potency is on record?
**A.** The Potency was 11.7 µM (active).

**Q.** For CC(C)[C@@H]1CC(=O)c2coc3c2[C@H]1C[C@@H](C)C3=O, which “outcome” value is on record?
**A.** Its value is “inactive”.

**Q.** With Cc1occ2c1C(=O)c1c(cc(O)c(O)c1O)C2=O as the compound, how does the “activity change, negative = cytotoxicity” value read?
**A.** The value was -7.45% (inactive).

**Q.** With C[C@H](c1cnc(N)[nH]1)c1ccc(O)c2[nH]cc(-c3cnc(-c4c[nH]c5ccccc45)c(=O)[nH]3)c12 as the compound, how does the “outcome” value read?
**A.** The value was “inactive”.
